Reference: PubChem BioAssay AID362 (NMMLSC, 2006)
Screen size: about 4,300 compounds; about 60 (1%) were called active.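 The calls were made as follows: active = inhibition of labelled peptide binding to the formyl peptide receptor of at least 65%; inactive = the rest.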 The sample as a whole holds a higher share of actives than the screen did.

biological target: fMet-Leu-Phe receptor (Homo sapiens) (UniProt P21462); assay: FPR binders displacing fluorescent formyl peptide, primary screen, U937-FPR cells, fMLFK-FITC, flow cytometry (AID 362); conditions: fMLFK-FITC displacement; hits give high values, concentration not given here;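 as to inhibition: plate controls were buffer control wells for no effect and unlabeled fMLFF blocking peptide for full effect; higher means less cell fluorescence so more probe displaced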
Sequence (P21462 whole entry, looked up): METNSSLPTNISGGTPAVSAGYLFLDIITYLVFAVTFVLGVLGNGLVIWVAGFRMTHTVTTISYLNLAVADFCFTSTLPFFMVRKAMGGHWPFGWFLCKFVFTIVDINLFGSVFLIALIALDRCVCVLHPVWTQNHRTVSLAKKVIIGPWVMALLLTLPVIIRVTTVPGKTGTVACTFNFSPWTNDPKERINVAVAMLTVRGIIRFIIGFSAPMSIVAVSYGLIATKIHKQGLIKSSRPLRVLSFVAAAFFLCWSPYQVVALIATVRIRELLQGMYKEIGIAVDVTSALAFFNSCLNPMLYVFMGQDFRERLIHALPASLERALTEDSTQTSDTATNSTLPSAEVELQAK

inhibition, inactive:
CC1(C)CC(=O)C2=C(C1)Nc1[nH]n(-c3ccccc3)c(=O)c1C2c1cccs1 (stereo not drawn) 50.9%
COc1cc(C(C2C(=O)CC(C)(C)CC2=O)C2C(=O)CC(C)(C)CC2=O)ccc1O 19.2%
CC(C)C(C(=O)O)N1C(=O)c2cccc([N+](=O)[O-])c2C1=O (stereo not drawn) 17.7%
CCC(C)C(Nc1ncnc2sc3c(c12)CCC3)C(=O)O (stereo not drawn) 0.8%
CC(C)(C)c1cc(Nc2ccccc2[N+](=O)[O-])cc(C(C)(C)C)c1O 20.9%
CC(C)CN(CC(C)C)S(=O)(=O)c1ccc(C(=O)Nc2cccc(-c3nc4ccccc4[nH]3)c2)cc1 4.7%
CC(=O)N1c2ccc(S(=O)(=O)N(CC(C)C)CC(C)C)cc2CC1C (stereo not drawn)
CCOC(=O)c1cc2c(=O)n3ccccc3nc2n(CC(C)C)c1=NC(=O)c1ccccc1OCC
C=C(C)Cn1c(SCC(=O)c2ccccc2)nc2c(c1=O)C1(CCCC1)Cc1ccccc1-2
Cc1ccn2c(NC(=O)C(C)(C)Oc3ccc(Cl)cc3)c(-c3cccs3)nc2c1 6%
O=C(NC1(C(F)(F)F)C(=O)Nc2c1c(=O)[nH]c(=O)n2-c1ccc(F)cc1)c1ccccc1Cl (stereo not drawn) 11%
O=C(O)C12CC3CC(C1)CC(n1cnc([N+](=O)[O-])n1)(C3)C2
Cc1ccc2nc3c(cc(C(=O)NCc4ccco4)c(=N)n3C3CCCC3)c(=O)n2c1
COc1ccc(N(CC(=O)N2CC3CC(C2)c2cccc(=O)n2C3)S(=O)(=O)c2c(C)noc2C)cc1 (stereo not drawn)
COc1ccc(/C=C2/CCCC3=C2OC(N)=C(C#N)C3c2ccc(OC)c(OC)c2)cc1OC (stereo not drawn)
CC1(C)CC(=O)C2=C(C1)OC(N)=C(C#N)C2(C)C
CC(C)Cn1cc(C(=O)N2CC(C)CC(C)C2)c2c3ccccc3n(C)c2c1=O (stereo not drawn) 5.3%
CCOC(=O)c1cccc(N2C(=O)C3C(C2=O)C2C=CC3C23CC3)c1 (stereo not drawn) 5.1%
O=C(CCCCCn1c(SCC(=O)NCc2ccccc2)nc2ccccc2c1=O)NCc1ccco1 3.6%
CCN(CC)CCOC(=O)NCC1CC(C(C)=O)C1(C)C (stereo not drawn) 8.3%
CC(=O)Oc1ccc(C2Nc3c(C(=O)O)ccc([N+](=O)[O-])c3C3C=CCC32)cc1 (stereo not drawn)
COc1cc(C2C(C(=O)OC3CCCCC3)=C(C)NC3=C2C(=O)CC(C)(C)C3)cc(Cl)c1O (stereo not drawn) 10.9%
O=C(O)C1CCCCC1C(=O)N1CCN(C/C=C/c2ccccc2)CC1 (stereo not drawn)
CCOc1cc2c(C(=O)N3CCN(c4ccccn4)CC3)cn(CC(C)C)c(=O)c2cc1OCC 3.9%
O=C(O)c1cccc(N2C(=O)C3C4CCC(C4)C3C2=O)c1 (stereo not drawn) 31.6%
CC1=C(C(=O)OC2CCCCC2)C(c2cccc(O)c2)C2=C(CC(C)(C)CC2=O)N1 (stereo not drawn) 20.5%
CC1(C)CC(=O)C2=C(C1)Nc1ncnn1C2c1ccc(OCc2ccccc2)cc1 (stereo not drawn) 7.5%
CCCc1cc2c(=O)c(-c3nc4ccccc4s3)c(C)oc2cc1OC(C)=O
COc1ccc(C2/C(=C(/O)c3ccc(Cl)cc3)C(=O)C(=O)N2CC(C)C)c(OC)c1 (stereo not drawn) 31.1%
CCOC(=O)C(CC)Oc1ccc2c3c(c(=O)oc2c1C)CCC3 (stereo not drawn)
O=C(Nc1nccs1)c1cc(N2C(=O)C3C4CCC(C4)C3C2=O)ccc1Cl (stereo not drawn)
COc1cc(C2NC(=O)NC(C)=C2C(=O)OC2CCCCCC2)ccc1O (stereo not drawn)
CC(=O)N1CCCc2cc(S(=O)(=O)NC(C(=O)NCc3cccs3)C(C)C)ccc21 (stereo not drawn)
O=S(=O)(c1ccc(-c2csc(=Nc3cccc4ccccc34)n2CCCCO)cc1)N1CCCCC1
CSc1nc(OCC(=O)c2ccc(Cl)cc2)c2c3c(sc2n1)CCCC3
CC(C)Cn1cc(C(=O)N2CCN(C(=O)c3ccco3)CC2)c2c3ccccc3n(C)c2c1=O 4%
CC(C)Cn1cc(C(=O)NCc2ccco2)c2c3ccccc3n(C)c2c1=O
CCOC(=O)c1c(NC(=O)C2CCCCC2C(=O)O)sc2c1CCC(C(C)(C)CC)C2 (stereo not drawn) 21%
Cc1ccc(C(=O)C2=C(N)OC3=C(C(=O)CC(C)(C)C3)C2c2ccccc2Cl)cc1 (stereo not drawn)
CCCc1cc2c(=O)c(-c3cc4ccccc4o3)coc2cc1OC(C)=O 33.7%
CCOc1ccccc1C1C2=C(CC(C)(C)CC2=O)Nc2nc(C(F)(F)F)nn21 (stereo not drawn) 14.1%
COC(=O)c1c(-c2cc(C)ccc2C)csc1NC(=O)C1CCCCC1C(=O)O (stereo not drawn) 40.4%
N#CC1=C(SCC(=O)Nc2ccc(F)cc2)NC(=O)C(C#N)C12CCCCC2 (stereo not drawn) 15.5%
COc1ccccc1C1Nc2c(C(=O)O)cccc2C2C3CCC(C3)C12 (stereo not drawn) 20.9%
CCOC(=O)c1c(-c2ccc(F)cc2)csc1NC(=O)C1CCCCC1C(=O)O (stereo not drawn) 35.1%

inhibition, active:
CC(C)C(C(=O)O)N1C(=O)/C(=C2/C(=O)N(C)c3ccccc32)SC1=S (stereo not drawn) 94.4%
CCC(C)(C)C1CCc2c(sc(NC(=O)C3CCCCC3C(=O)O)c2C(=O)OC)C1 (stereo not drawn) 80.5%
CC(C)C(C(=O)O)n1c(O)c(C2=c3ccccc3=NC2=O)sc1=S (stereo not drawn) 106%
CCOc1cc(C2C(C(=O)OC3CCCCCC3)=C(C)NC3=C2C(=O)CCC3)cc([N+](=O)[O-])c1O (stereo not drawn) 66.4%
CC1(C)CC(=O)C(C(c2cccc(OCc3ccccc3)c2)C2C(=O)CC(C)(C)CC2=O)C(=O)C1 91.9%
Cc1sc(NC(=O)C2C3CCC(C3)C2C(=O)O)c(C(N)=O)c1-c1ccc(C(C)(C)C)cc1 (stereo not drawn) 82%
CCOC(=O)c1c(-c2ccc(C)cc2C)csc1NC(=O)C1CCCCC1C(=O)O (stereo not drawn) 94.2%
COc1cccc(C(=O)Oc2ccc(C(C3=C(O)CC(C)(C)CC3=O)C3=C(O)CC(C)(C)CC3=O)cc2OC)c1 86.9%
CCc1cc2c(=O)c(Oc3ccccc3)c(C(F)(F)F)oc2cc1O 70.8%
CC1CCC(C(C)C)C(OCC(O)CN2CCC(CN3C(=O)c4cccc5cccc(c45)C3=O)CC2)C1 (stereo not drawn) 93.4%
CCOc1cc2c(C(=O)O)cn(CC(C)C)c(=O)c2cc1OCC 70%
CCOc1ccccc1C(=O)NC1(C(F)(F)F)C(=O)Nc2c1c(=O)[nH]c(=O)n2-c1ccc(F)cc1 (stereo not drawn) 75.2%
CCOc1ccc(C2C3=C(CC(C)(C)CC3=O)Nc3[nH]n(-c4ccccc4)c(=O)c32)cc1 (stereo not drawn) 76%
